Assay results published in PubChem BioAssay (NCI).
This is part of a sample that, as a whole, favours compounds with a hit. Of some 79,000 tested, about 15% had one in any assay. Activity calls are given as the source filed them. Rule as the data show it: active = growth inhibition above about 70%; inactive = the rest.

Key:
[1] = NCI Yeast Anticancer Drug Screen. Data for the rad50 strain (AID 155);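 also: 0% = growth of vehicle-only cultures of the same strain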; conditions: S. cerevisiae rad50 strain growth inhibition, stronger effect = higher value
Outline: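 Readout: growth inhibition relative to vehicle-treated cultures. Compound exposure was carried out in a genetically defined yeast strain deficient in DNA damage repair.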

[2] = NCI Yeast Anticancer Drug Screen. Data for the mec2-1 strain (AID 157); conditions: S. cerevisiae mec2-1 strain, stronger effect = higher value
Outline: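 mec2-1 yeast strain, carrying an alteration in DNA damage repair or cell cycle control, was exposed to compounds; growth inhibition was measured relative to vehicle-treated controls.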

[3] = NCI Yeast Anticancer Drug Screen. Data for the sgs1 mgt1 strain (AID 161);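 also: 0% = growth of cultures given vehicle only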; conditions: S. cerevisiae sgs1 mgt1 strain, stronger effect = higher value
Outline: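 Yeast cells carrying a defined DNA-repair defect were exposed to test compounds. Growth inhibition was measured relative to vehicle-treated controls.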

[4] = NCI Yeast Anticancer Drug Screen. Data for the cln2 rad14 strain (AID 165);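 also: 0% = growth equal to vehicle treated cultures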; conditions: S. cerevisiae cln2 rad14 strain, stronger effect = higher value
Outline: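 Yeast carrying cln2 and rad14 alterations (cell cycle control and DNA damage repair) were exposed to compounds. Growth inhibition was measured against vehicle-treated controls.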

[5] = NCI Yeast Anticancer Drug Screen. Data for the bub3 strain (AID 167); conditions: S. cerevisiae bub3 mutant strain, stronger effect = higher value
Outline: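 Readout: yeast growth inhibition, expressed relative to vehicle-only wells. The test organism is a mutant strain from a panel with lesions in DNA repair or checkpoint genes.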

[6] = NCI Yeast Anticancer Drug Screen. Data for the mlh1 rad18 strain (AID 175); conditions: S. cerevisiae mlh1 rad18 strain growth inhibition, stronger effect = higher value
Outline: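 Growth inhibition of the yeast strain was measured after compound exposure and expressed relative to vehicle-treated controls. The strain carries defined defects in DNA damage repair.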

[7] = at 5.0 µM (retest, dose inferred, filed as 0.5)
[8] = at 50.0 µM (retest, dose inferred, filed as 5.0)

Measured: growth inhibition

COC/C(Br)=C\SC#N (tested in a mixture with another compound)
active: [1]; at 50.0 µM 98.8% | [2]; at 50.0 µM 98.7% | [3]; at 50.0 µM 98.9% | [4]; at 50.0 µM 97.7% | [5]; at 50.0 µM 98.2% | [6]; at 50.0 µM 98.2%
inactive: [1]; [7] 0% | [1]; [8] 34% | [2]; [7] -14% | [2]; [8] 23% | [3]; [7] -2% | [3]; [8] 40% | [4]; [7] -5% | [4]; [8] 61% | [5]; [7] -6% | [5]; [8] 53% | [6]; [7] 16% | [6]; [8] 38%

Cc1c2ccnc(C(N)=O)c2c(C)c2c1[nH]c1ccccc12
active: [1]; [8] 90% | [1]; at 50.0 µM 76.1% | [2]; [8] 98% | [3]; [8] 84% | [4]; [8] 79% | [5]; [8] 97% | [6]; [8] 97% | [6]; at 50.0 µM 73.9%
inactive: [1]; [7] 9% | [2]; [7] 12% | [2]; at 50.0 µM 48.1% | [3]; [7] 7% | [3]; at 50.0 µM 38.6% | [4]; [7] 11% | [4]; at 50.0 µM 47.1% | [5]; [7] 7% | [5]; at 50.0 µM 56.1% | [6]; [7] 12%

COc1ccc2nc3cc(Cl)ccc3c(NCCNCCCNC(=O)c3cc(-c4ccccc4)nc4ccccc34)c2c1
inactive: [1]; [7] -14% | [2]; [7] -1% | [3]; [7] -5% | [3]; [8] 69% | [4]; [7] 30% | [5]; [7] -15% | [6]; [7] -11%
active: [1]; [8] 98% | [1]; at 50.0 µM 96.3% | [2]; [8] 87% | [2]; at 50.0 µM 93.9% | [3]; at 50.0 µM 95.2% | [4]; [8] 98% | [4]; at 50.0 µM 97.5% | [5]; [8] 97% | [5]; at 50.0 µM 94.2% | [6]; [8] 98% | [6]; at 50.0 µM 98.2%

CCCc1cc(=O)oc2c3c(c4c(c12)OC(C)(C)C=C4)O[C@@H](C)[C@H](C)[C@H]3O
inactive: [1]; [7] -1% | [2]; [7] 0% | [3]; [7] 11% | [3]; at 50.0 µM 51.8% | [4]; [7] 2% | [5]; [7] -2% | [6]; [7] 1%
active: [1]; [8] 91% | [1]; at 50.0 µM 96.7% | [2]; [8] 94% | [2]; at 50.0 µM 94.8% | [3]; [8] 95% | [4]; [8] 93% | [4]; at 50.0 µM 92.4% | [5]; [8] 94% | [5]; at 50.0 µM 96.5% | [6]; [8] 93% | [6]; at 50.0 µM 95.1%

CCN(CC)c1ccc(SC#N)cc1
active: [1]; [8] 93% | [1]; at 50.0 µM 91.2% | [2]; [8] 94% | [2]; at 50.0 µM 95.1% | [3]; [8] 95% | [4]; [8] 88% | [4]; at 50.0 µM 90.2% | [5]; [8] 96% | [5]; at 50.0 µM 97.5% | [6]; [8] 95% | [6]; at 50.0 µM 93.6%
inactive: [1]; [7] 1% | [2]; [7] -39% | [3]; [7] 0% | [3]; at 50.0 µM 58% | [4]; [7] -3% | [5]; [7] 10% | [6]; [7] -3%

Cc1cc(C)c(C(=O)/C=C/C(=O)c2ccccc2)c(C)c1
active: [1]; [7] 86% | [1]; [8] 95% | [2]; [7] 89% | [2]; [8] 96% | [2]; at 50.0 µM 78.1% | [3]; [7] 85% | [3]; [8] 96% | [3]; at 50.0 µM 90.6% | [4]; [8] 95% | [5]; [7] 89% | [5]; [8] 96% | [5]; at 50.0 µM 96% | [6]; [7] 93% | [6]; [8] 96% | [6]; at 50.0 µM 92.7%
inactive: [1]; at 50.0 µM 62.4% | [4]; [7] 51% | [4]; at 50.0 µM 47.2%

CC(=Nc1ccc(N(C)C)cc1)c1ccccc1
active: [2]; [8] 78% | [3]; [8] 70% | [5]; [8] 88% | [5]; at 50.0 µM 71.7% | [6]; [8] 78% | [6]; at 50.0 µM 71%
inactive: [1]; [7] -8% | [1]; [8] 60% | [1]; at 50.0 µM 69.7% | [2]; [7] -11% | [2]; at 50.0 µM 54.8% | [3]; [7] -5% | [3]; at 50.0 µM 46% | [4]; [7] -26% | [4]; [8] 53% | [4]; at 50.0 µM 45.4% | [5]; [7] -15% | [6]; [7] -15%

CN(C)N=Nc1ccc(Cl)c2ncccc12
inactive: [1]; [7] 3% | [1]; [8] -2% | [1]; at 50.0 µM 0.2% | [2]; [7] -2% | [2]; [8] -2% | [2]; at 50.0 µM 2.1% | [3]; [7] 0% | [3]; [8] 2% | [3]; at 50.0 µM -2.45% | [4]; [7] -2% | [4]; [8] -5% | [4]; at 50.0 µM 64.2% | [5]; [7] -2% | [5]; [8] 1% | [5]; at 50.0 µM -4.15% | [6]; [7] -2% | [6]; [8] 7% | [6]; at 50.0 µM 6.75%

c1cc(NC2CCCCC2)ccc1CN1CCOCC1
inactive: [1]; [7] 57% | [1]; at 50.0 µM 55.3% | [2]; [7] 51% | [3]; at 50.0 µM 70% | [4]; at 50.0 µM 63.8% | [5]; at 50.0 µM 68.2% | [6]; [7] 56%
active: [1]; [8] 90% | [2]; [8] 73% | [2]; at 50.0 µM 70.5% | [3]; [7] 80% | [3]; [8] 88% | [4]; [7] 72% | [4]; [8] 87% | [5]; [7] 80% | [5]; [8] 78% | [6]; [8] 82% | [6]; at 50.0 µM 79%

CC(C)SCC1CO1 (stereo unspecified)
inactive: [1]; [7] -1% | [1]; [8] 1% | [1]; at 50.0 µM -19.6% | [2]; [7] -1% | [2]; [8] -4% | [2]; at 50.0 µM 3.9% | [3]; [7] -1% | [3]; [8] 1% | [3]; at 50.0 µM 18.1% | [4]; [7] 2% | [4]; [8] -11% | [4]; at 50.0 µM 47.5% | [5]; [7] 0% | [5]; [8] -9% | [5]; at 50.0 µM -6.55% | [6]; [7] -1% | [6]; [8] -5% | [6]; at 50.0 µM -3.5%

Cc1c(S(C)=O)[n+](=O)c2ccccc2n1[O-] (stereo unspecified)
inactive: [1]; [7] 13% | [1]; at 50.0 µM 32.9% | [2]; [7] 0% | [2]; at 50.0 µM 33.7% | [3]; [7] 8% | [3]; at 50.0 µM 35.9% | [4]; [7] 2% | [4]; [8] 40% | [4]; at 50.0 µM 7.75% | [5]; [7] -2% | [5]; at 50.0 µM -5.5% | [6]; [7] 18% | [6]; at 50.0 µM 58.6%
active: [1]; [8] 85% | [2]; [8] 93% | [3]; [8] 92% | [5]; [8] 89% | [6]; [8] 96%

COc1cc(C2=N/C(=C\c3ccccc3O)C(=O)O2)cc(OC)c1OC
inactive: [1]; [7] -23% | [1]; [8] -22% | [1]; at 50.0 µM -9.9% | [2]; [7] -8% | [2]; [8] -21% | [2]; at 50.0 µM -27.1% | [3]; [7] -15% | [3]; [8] -6% | [3]; at 50.0 µM 4.05% | [4]; [7] 0% | [4]; [8] 2% | [4]; at 50.0 µM 8.7% | [5]; [7] -20% | [5]; [8] -23% | [5]; at 50.0 µM 10.8% | [6]; [7] -43% | [6]; [8] -47% | [6]; at 50.0 µM 0.65%
